Hits are enriched below; roughly 3.6% of the tested compounds scored in any of these assays.
Hsp90 Hop PPI – changes Hsp90-Hop TPR2A binding signal, up or down; AlphaScreen TPR2A-His6 binding biotin-Hsp90 C-terminal peptide; Potency, µM (titrated, usually from 57 µM), without a hit: at the highest dose activity change, negative = inhibition; hit rate 0.44% among 71,000; AID 595; active = well fitted curve in either direction with a large enough effect; inconclusive = small, poorly fitted or top-dose-only effect, or another doubt; note: % is set by controls: 0 for no effect and ±100 for the full control effect
CRE-bla Fsk – modulators of forskolin-stimulated CRE signaling in CHO cells; CHO CRE-bla reporter (cAMP response element driving beta-lactamase), forskolin EC10, beta-lactamase ratio; Potency, µM (top dose mostly 38.2 µM), inactives show top-dose activity change, negative = inhibition, actives largely listed as activators; hit rate 2.5% among 71,000; AID 662; active = well fitted activation curve with a large enough effect in the signal ratio, with a control signal flat, not every such curve was filed as active; inconclusive = small, poorly fitted or top-dose-only effect, or effect the other way, or a change in a side signal; the % refers to the signal ratio; note: % of control where 0% means no effect
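Forskolin analogue NKH 477 at EC10 stimulated CRE-driven beta-lactamase in CHO cells alongside compound dilution series. Beta-lactamase was measured with CCF4, excitation 405 nm, emission ratio 460/530 nm.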
IkB sig inh – inhibitors of IkB signaling in ABC-DLBCL cells; hit rate 0.04% among 110,000; Potency, µM (top dose mostly 57.1 µM), inactives show top-dose IkBa stabilization activation; ABC-DLBCL IkBa-CBG/CBR dual luciferase ratio, 4 h; response scale: scaled: untreated 0%, proteasome inhibitor 100%; active = well fitted curve in the direction sought with a large enough effect in the signal ratio, not every such curve was filed as active; inconclusive = small, poorly fitted or top-dose-only effect, or a change in a side signal; the % refers to the signal ratio;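 note: the direction sought is a rising ratio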
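In this assay, an IκBα–CBG68 fusion accumulates when IKK-driven degradation is blocked; native CBR normalizes for cell number. OCI-Ly3 cells were treated 4 h with compound and doxycycline, then green and red light read after Chroma-Glo addition.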
Tau filament bind – tau filament binding | P10636 | recombinant tau filaments, thioflavin S fluorescence, 15 h; filaments grown with octadecylsulfate alongside compound | Potency, µM (series often up to 57.1 µM), for inactives: at the highest dose activity change, negative = inhibition | hit rate 2% among 71,000;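 note: % is set by controls: 0 for no effect and ±100 for the full control effect; actives lower thioflavin S fluorescence by blocking filaments or displacing dye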
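His-tagged recombinant human tau (exons 2, 3, 10; 1 uM final) fibrillized with 30 uM sodium octadecylsulfate, 15 h at 37 C, in pH 7.4 HEPES buffer with 10 uM thioflavine S and 5 mM DTT. Reduced ThS fluorescence (450/510 nm) marks activity.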
15-hLO inh – blocks human 15-lipoxygenase activity | Potency, µM (highest dose often 57.1 µM), inactives show top-dose activity change, negative = inhibition, most hits filed as inhibitors | AID 887 | purified 15hLO-1, xylenol orange hydroperoxide absorbance | hit rate 1.4% among 74,000 | P16050; note: % is set by controls: 0 for no effect and ±100 for the full control effect; nearly all actives have a fitted effect of over 55% in size
Target sequence (P16050 whole entry, looked up): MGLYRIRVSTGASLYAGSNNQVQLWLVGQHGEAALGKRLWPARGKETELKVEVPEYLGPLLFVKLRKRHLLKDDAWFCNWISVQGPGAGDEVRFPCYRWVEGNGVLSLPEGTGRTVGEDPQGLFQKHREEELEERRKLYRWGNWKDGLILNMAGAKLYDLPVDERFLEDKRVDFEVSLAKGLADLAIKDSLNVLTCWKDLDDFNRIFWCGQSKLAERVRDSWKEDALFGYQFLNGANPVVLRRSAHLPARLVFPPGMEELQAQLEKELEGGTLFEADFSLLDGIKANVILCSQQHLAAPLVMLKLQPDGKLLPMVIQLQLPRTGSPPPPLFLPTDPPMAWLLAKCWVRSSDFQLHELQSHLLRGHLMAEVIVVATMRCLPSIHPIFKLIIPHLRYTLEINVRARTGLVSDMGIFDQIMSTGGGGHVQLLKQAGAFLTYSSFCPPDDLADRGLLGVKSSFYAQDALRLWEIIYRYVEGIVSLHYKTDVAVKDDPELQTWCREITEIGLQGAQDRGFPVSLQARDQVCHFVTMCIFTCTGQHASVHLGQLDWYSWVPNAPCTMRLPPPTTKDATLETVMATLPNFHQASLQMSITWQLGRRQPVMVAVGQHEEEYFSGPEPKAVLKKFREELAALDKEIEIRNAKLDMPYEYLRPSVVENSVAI
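Purified human 15hLO-1 (40 nM) in 25 mM Hepes pH 7.5, 0.01% Triton X-100, preincubated 15 min RT with compound, then 50 uM arachidonic acid for 6 min. Hydroperoxide read by ferrous/xylenol orange, 30 min; 573/405 nm absorbance ratio gave progress.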
* marks the source's active call; other numbers are inactive results; [ ] = dose if it differs, or a comment. Unless noted, calls come from the whole dose curve; as a rule, active = well fitted curve in the direction sought with a large enough effect; inconclusive = small, poorly fitted or top-dose-only effect, or another doubt; inactive = no such curve, though single readings can be large; an effect the other way counts as inactive or inconclusive. Potency is the fitted concentration of half-maximal effect.

Screening CCOC(=O)Cc1nnc(NC(=O)C(CC)Sc2nnc3c4ccccc4n(C)c3n2)s1 (stereo unspecified) returned Hsp90 Hop PPI -2.0%, CRE-bla Fsk 12.6µM*, IkB sig inh 1.1%, Tau filament bind -22.7% and 15-hLO inh 6.9%.
Screening c1ccc(-c2cc(-c3nc(-c4cccnc4)no3)c3ccccc3n2)cc1 returned Hsp90 Hop PPI -2.0%, CRE-bla Fsk inconclusive, IkB sig inh -0.9%, Tau filament bind 3.98µM* and 15-hLO inh 2.3%.
Screening Cc1cc(C)cc(-n2ccn(CC(=O)Nc3ccccc3C(F)(F)F)c(=O)c2=O)c1 returned IkB sig inh -2.5%.
For O=C(Cc1cc(=O)[nH]c(=O)[nH]1)N1CCC(Cc2ccccc2)CC1 the results were Hsp90 Hop PPI -7.9%, CRE-bla Fsk inconclusive, IkB sig inh 1.3%, Tau filament bind 25.1µM* and 15-hLO inh -8.0%.
`COc1ccc(CCNC(=O)CCn2c(=O)c3ccccc3n(Cc3ccccc3)c2=O)cc1OC` gave IkB sig inh 1.4%.
For CCN(CC)c1ccc(NC(=O)c2nc3nc(C)cc(C(F)F)n3n2)cc1 the results were Hsp90 Hop PPI -24.5%, CRE-bla Fsk -0.5%, IkB sig inh -3.5%, Tau filament bind 15.8µM* and 15-hLO inh -12.3%.
COc1ccc(N2CCN(Cc3nc(-c4ccc(Cl)cc4Cl)no3)CC2)cc1 was read as Hsp90 Hop PPI -13.8%, CRE-bla Fsk -5.7%, IkB sig inh 2.3%, Tau filament bind 12.6µM* and 15-hLO inh -8.2%.
COC(=O)c1ccccc1NC(=O)C1CC(=O)N(c2ccccc2)C1 (stereo unspecified) was read as Hsp90 Hop PPI 2.2%, CRE-bla Fsk 2.9%, IkB sig inh 0.2%, Tau filament bind 15.1% and 15-hLO inh 3.3%.
Screening c1ccc(CNC2=NCCCCC2)cc1 returned Hsp90 Hop PPI -0.1%, CRE-bla Fsk -4.6%, IkB sig inh 0.6%, Tau filament bind -1.3% and 15-hLO inh 6.2%.
Cn1c(NC(=O)c2ccccc2Br)cc(=O)n(C)c1=O was read as Hsp90 Hop PPI -4.7%, CRE-bla Fsk inconclusive, IkB sig inh -0.7%, Tau filament bind -9.7% and 15-hLO inh 25.1µM*.
For COCCCn1c(=NC(=O)c2ccncc2)c(C#N)cc2c(=O)n3cccc(C)c3nc21 the results were 15-hLO inh -7.1%.
For CN1CCc2c(sc3c2c(=O)n(-c2ccccc2)c2nnc(SCc4ccc(Cl)cc4)n32)C1 the results were Hsp90 Hop PPI -14.1%, CRE-bla Fsk 27.4%, IkB sig inh -0.5%, Tau filament bind 3.16µM* and 15-hLO inh -21.3%.
COc1ccc(OC)c(NC(=O)CSc2nnc(-c3ccco3)n2-c2ccccc2)c1 was read as Hsp90 Hop PPI -13.3%, CRE-bla Fsk 2.51µM*, IkB sig inh 2.1%, Tau filament bind 79.4% and 15-hLO inh -8.6%.
CNc1nc(SCc2ccccc2)nc(N2CCOCC2)n1 was read as Hsp90 Hop PPI 1.0%, CRE-bla Fsk inconclusive, IkB sig inh -5.6%, Tau filament bind -1.0% and 15-hLO inh -6.8%.
For CCOc1ccc(C(c2c(O)cc(C)n(Cc3ccco3)c2=O)N2CCN(c3ccccc3)CC2)cc1 (stereo unspecified) the results were IkB sig inh 4.1%.
COc1ccc(NC(=O)C2=C(C)Nc3nc(CCCO)nn3C2c2ccc(O)cc2)cc1 (stereo unspecified) was read as IkB sig inh -0.1%.
`CC(C)CCNC(=O)c1cnn2c(C(F)(F)F)cc(-c3ccco3)nc12` gave Hsp90 Hop PPI 0.3%, CRE-bla Fsk 5.01µM*, IkB sig inh -1.2%, Tau filament bind 15.8µM* and 15-hLO inh inconclusive.
CCOC(=O)N1CCC(Nc2c(Nc3ccc(C)c(C)c3)c(=O)c2=O)CC1 was read as Hsp90 Hop PPI -8.1%, CRE-bla Fsk inconclusive, IkB sig inh 3.2%, Tau filament bind 20µM* and 15-hLO inh -15.5%.

High-throughput results from PubChem BioAssay.
